Test results taken from PubChem BioAssay (NCATS).
Results filed as inconclusive are left out. Active and inactive are the calls of the source. Unless noted, calls follow the shape of the dose curve; as a rule, active = well fitted curve in the direction sought with a large enough effect; inconclusive = small, poorly fitted or top-dose-only effect, or another doubt; inactive = no such curve, though single readings can be large; an effect the other way counts as inactive or inconclusive.

How the values were obtained:
[1] = target: Vitamin D3 receptor (Homo sapiens) (UniProt P11473); experiment: qHTS assay for small molecule agonists of vitamin D receptor signaling (AID 588543; calls by dose curve;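 also: 0% = DMSO basal and 100% = reference agonist control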)
How it was run: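 GeneBLAzer VDR-UAS-bla HEK293T cells in 2% charcoal-stripped FBS medium were dosed with compound titrations for 16 h at 37 °C; CCF4 β-lactamase readout (405 nm ex, 460/530 nm em). EC50 and efficacy from Hill fits, normalized to 50 nM calcitriol (100%) and DMSO (0%).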

[2] = target: Thyroid hormone receptor beta (Homo sapiens) (UniProt P10828); experiment: qHTS assay for small molecule agonists of thyroid hormone receptor beta signaling (AID 588545; calls by dose curve;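 also: 0% = DMSO only and 100% = 10 nM T3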)
How it was run: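 TR-UAS-bla GripTite HEK 293 cells (2500/well, medium with 2% charcoal/dextran FBS) were treated in agonist mode for 18 h at 37 C, titrated. Beta-lactamase was read by CCF4 ratio after 2 h; normalized to 10 nM T3 (100%) and DMSO, Hill-fitted for EC50 and efficacy.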

[3] = qHTS assay for small molecule antagonists of retinoid X receptor alpha signaling (AID 588546; active = well fitted inhibition curve with a large enough effect in the signal ratio, with a control signal flat, not every such curve was filed as active; the % refers to the signal ratio;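 also: cells stimulated with 9-cis-retinoic acid as agonist; % is scaled to controls: 0 for no effect and ±100 for the full control effect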); conditions: HEK293T RXRa-UAS-bla, beta-lactamase ratio, antagonist mode; measured here: W530 green channel, cytotoxicity proxy
How it was run: (§1)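 Beta-lactamase reporter inhibition, read as CCF4 fluorescence ratio (ex 405, em 460/530 nm) after 2 h at RT. HEK293T UAS-bla cells, 2500/well, were stimulated with 9-cis-RA at 500 or 100 nM final alongside test compound for 18 h at 37 C.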

[4] = target: Retinoic acid receptor RXR-alpha (Homo sapiens) (UniProt P19793); experiment: as above; conditions: HEK293T RXRa-UAS-bla, beta-lactamase ratio, antagonist mode
How it was run: as §1

[5] = target: Thyroid hormone receptor beta (Homo sapiens) (UniProt P10828); experiment: qHTS assay for small molecule antagonists of thyroid hormone receptor beta signaling (AID 588547; active = well fitted inhibition curve with a large enough effect in the signal ratio, with a control signal flat, not every such curve was filed as active; the % refers to the signal ratio;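 also: cells stimulated with 0.4 nM T3 agonist during compound exposure; series mostly up to about 77 µM; % is scaled to controls: 0 for no effect and ±100 for the full control effect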); conditions: TR-UAS-bla HEK293, beta-lactamase ratio, antagonist mode, 18 h
How it was run: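 Inhibition of T3-driven (0.4nM final) beta-lactamase reporter activity was measured over 0.59 nM to 92 uM compound after 18 h at 37 C. The cells were GripTite HEK293 TR-UAS-bla in charcoal/dextran-stripped serum, with CCF4 ratio read-out and IC50 from Hill fits.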

[6] = target: Voltage-gated inwardly rectifying potassium channel KCNH2 (Homo sapiens) (UniProt Q12809); experiment: qHTS Assay for Small Molecule Inhibitors of the Human hERG Channel Activity (AID 588834);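 also: top concentration of the series differs between compounds; % is scaled to controls: 0 for no effect and ±100 for the full control effect; lower thallium flux fluorescence means stronger hERG block; nearly all actives have a fitted effect of over 50% in size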
How it was run: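 In hERG-transduced U2OS cells, dye-loaded for 1 hr at room temperature in dark, test compounds incubated 10 min at 37 °C before thallium stimulation. AC50 values derived by Hill modelling of concentration-response.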

[7] = qHTS assay for small molecule activators of the p53 signaling pathway (AID 651743; active = well fitted activation curve with a large enough effect in the signal ratio, not every such curve was filed as active; the % refers to the signal ratio; also: series mostly up to about 92 µM; % of control where 0% means no effect); conditions: HCT-116 p53RE-bla, beta-lactamase FRET ratio, 16 h; activation: stronger effect = higher value
How it was run: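 A beta-lactamase reporter under p53 response element control, stably carried by HCT-116 cells, reported pathway activation. Test compounds were applied for 16 hours at 37 C, and fluorescence was measured 2 hours after adding the B/G FRET substrate.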

[8] = qHTS assay for small molecule activators of the nuclear factor-kappa B (NF-kB) signaling pathway (AID 651749; active = well fitted activation curve with a large enough effect in the signal ratio; the % refers to the signal ratio; also: series mostly up to about 77 µM; % of control where 0% means no effect); conditions: NF-kB-bla ME-180 cells, beta-lactamase FRET ratio, 16 h; activation: stronger effect = higher value
How it was run: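 FRET-based beta-lactamase detection in ME-180 cells reports NF-kB response-element-driven transcription following overnight (16 hr) compound treatment.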

[9] = qHTS assay for small molecule disruptors of the mitochondrial membrane potential - 1 hr assay (AID 651754; calls by dose curve; also: % is scaled to controls: 0 for no effect and ±100 for the full control effect; nearly all actives have a fitted effect of over 35% in size)
How it was run: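 In this qHTS format, a 1 hr compound treatment of HepG2 cells precedes Mito-MPS staining, and membrane potential is judged from aggregate (red) against monomer (green) fluorescence intensity.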

[10] = qHTS assay for small molecule disruptors of the mitochondrial membrane potential - 5 hr assay (AID 651755; calls by dose curve; also: % is scaled to controls: 0 for no effect and ±100 for the full control effect; nearly all actives have a fitted effect of over 40% in size)
How it was run: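 Membrane-potential dye readout: red aggregate (540 ex/590 em) versus green monomer (490 ex/535 em) fluorescence after 30 min dye loading, following 5 hr compound exposure at 37C of overnight-plated HepG2 cells.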

[11] = target: Tumor necrosis factor (Homo sapiens) (UniProt P01375); experiment: qHTS assay to identify small molecules that stimulate Tumor Necrosis Factor-alpha (TNF-alpha) secretion (AID 651757; active = well fitted curve in the direction sought with a large enough effect in the signal ratio; the % refers to the signal ratio; also: 0% is about no effect)
How it was run: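 Using 3000 THP-1 cells per well, compounds and controls were applied for 17 hrs at 37 C. Detection followed with two labeled anti-TNF-alpha antibodies (cryptate donor, XL665 acceptor) for 3 hr at room temperature, measured by TR-FRET.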

[12] = qHTS assay for environmental chemicals that activate the Aryl hydrocarbon Receptor (AhR) signaling pathway (AID 651777); conditions: 1A2-DRE human hepatoma cells, luciferase, 24 h; activation: stronger effect = higher value; also: % of control where 0% means no effect; nearly all actives have a fitted effect of over 15% in size
How it was run: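 Human hepatoma 1A2-DRE cells stably carrying a DRE/CYP1A2 promoter–luciferase reporter, 1,200 cells/well, exposed to compound 24 hr at 37 C. Luciferase read by One-Glo luminescence after 30 min at room temperature; increased signal marks AhR activation.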

[13] = target: Peroxisome proliferator-activated receptor alpha (Homo sapiens) (UniProt Q07869); experiment: qHTS assay for small molecule agonists of the peroxisome proliferator-activated receptor alpha (PPARalpha) signaling pathway (AID 651778); conditions: PathHunter PPARalpha complementation, chemiluminescence, 6 h; stronger effect = higher value; also: % of control where 0% means no effect
How it was run: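 Chemiluminescence from complemented enzyme reported PPARalpha activation in cells after 6 hr of compound treatment at 37 C. The detection reagent was incubated for 60 min at room temperature, and compounds were scored as agonists.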

[14] = target: Nuclear receptor ROR-gamma (Homo sapiens) (UniProt P51449); experiment: qHTS assay for small molecule antagonists of the retinoid-related orphan receptor gamma (ROR-gamma) signaling pathway (AID 651802);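 also: CHO cells with doxycycline-induced ROR-gamma expression; luciferase reporter luminescence driven by ROR response element; series mostly up to about 92 µM; % is scaled to controls: 0 for no effect and ±100 for the full control effect; nearly all actives have a fitted effect of over 60% in size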
How it was run: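 Doxycycline-induced reporter activity in engineered CHO cells (TET-inducible ROR, RORE-LUC) was measured by luminescence after 16hr compound exposure at 37C.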

[15] = qHTS assay for small molecule agonists of the antioxidant response element (ARE) signaling pathway measured by Nrf2-dependant transcriptional activity (AID 720636; active = well fitted curve in the direction sought with a large enough effect in the repeat runs; an effect the other way counts as inactive or inconclusive; also: % of control where 0% means no effect)
How it was run: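 ARE-luc HepG2 cells carrying an Nrf2-responsive luciferase reporter, in medium with 1% dialyzed FBS, exposed to compound for 16 hr at 37 C, 5% CO2. Luminescence read 30 min after ONE-Glo addition.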

[16] = qHTS assay for small molecule antagonists of the retinoid-related orphan receptor gamma (ROR-gamma) signaling pathway - cell viability counter screen (AID 720652; active = well fitted curve in the direction sought with a large enough effect in the repeat runs; an effect the other way counts as inactive or inconclusive;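 also: CHO reporter cells with doxycycline-induced ROR-gamma expression; series mostly up to about 92 µM; compound exposure lasted 16 hr before ATP read; % is scaled to controls: 0 for no effect and ±100 for the full control effect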)
How it was run: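 ATP-based viability readout in the ROR-gamma reporter CHO cells after 16 hr compound exposure under doxycycline induction.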

[17] = qHTS assay for small molecule agonists of the antioxidant response element (ARE) signaling pathway measured by Nrf2-dependant transcriptional activity - cell viability counter screen (AID 720653; active = well fitted curve in the direction sought with a large enough effect in the repeat runs; an effect the other way counts as inactive or inconclusive; also: % is scaled to controls: 0 for no effect and ±100 for the full control effect); conditions: ARE-bla HepG2 viability, CellTiter-Glo ATP luminescence, 16 h; stronger effect = lower value
How it was run: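 Cytotoxicity counter screen: intracellular ATP quantified by CellTiter-Glo luminescence in the same ARE-bla HepG2 plates, after 16 h compound exposure and a 2 h beta-lactamase substrate step.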

[18] = qHTS assay for cell viability of HEK293 cells (AID 743288); conditions: ATP luminescence (CellTiter-Glo), 18 h; max response: stronger effect = lower value; also: % is scaled to controls: 0 for no effect and ±100 for the full control effect; nearly all actives have a fitted effect of over 50% in size
How it was run: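 After 18 h compound exposure at 37 C, parental HEK293 cells (2,000/well) are lysed with CellTiter-Glo and luminescence is read following 30 min at room temperature.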

[19] = qHTS assay for cell viability of the p53RE-bla HCT-116 cell line (AID 743292); also: % is scaled to controls: 0 for no effect and ±100 for the full control effect; nearly all actives have a fitted effect of over 55% in size
How it was run: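 CellSensor p53RE-bla HCT-116 cells (4,000/well) pre-incubated 5 h at 37 C, then exposed to compounds in DMSO for 16 h at 37 C. Viability read as ATP content by CellTiter-Glo luminescence after 30 min at room temperature.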

[20] = target: Nuclear receptor subfamily 1 group I member 3 (Homo sapiens) (UniProt Q14994); experiment: Primary qHTS for antagonist of constitutive androstane receptor (CAR) against the NCATS DSHEA and TCM libraries (AID 1794836);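 also: HepG2 cells stably expressing hCAR with CYP2B6 luciferase reporter stimulated by CITCO; series mostly up to about 40 µM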
How it was run: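 Antagonist mode: CAR reporter luminescence (ONE-Glo) in HepG2-CYP2B6-hCAR cells stimulated with 48 uM CITCO (final) over 24 h at 37 C, compounds titrated; viability read first by CellTiter-Fluor fluorescence.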

[21] = HepG2 viability counterscreen (readout 2: ATP content) against the NCATS DSHEA and TCM libraries (AID 1794840);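 also: HepG2 cells exposed to substances for about 24 h; 0% is about no effect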
How it was run: (§2)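 HepG2 cells (1,000 cells/well) attached ~4 h, then treated ~24 h at 37C with substances. Protease activity read by GF-AFC (25 uM final, 30 min, Ex/Em 380/510 nm); ATP content then by CellTiter-Glo luminescence.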

[22] = HepG2 viability counterscreen (readout 1: protease activity) against the NCATS DSHEA and TCM libraries (AID 1794841);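 also: cells exposed to compounds for about 24 h before the protease read; 0% is about no effect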
How it was run: as §2

[23] = target: Cytochrome P450 2D6 (Homo sapiens) (UniProt P10635); experiment: qHTS for inhibitors of CYP2D6 against the NCATS DSHEA and TCM libraries (AID 1919972); also: % is scaled to controls: 0 for no effect and ±100 for the full control effect
How it was run: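 qHTS, concentration–response format with most substances from 19.5 nM. CYP2D6 + pro-luciferin substrate, 15 min with compound, then 1x NADPH regen, 30–45 min RT dark. Glo detection 30 min, luminescence. Quinidine control.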

[24] = target: Cytochrome P450 2C9 (Homo sapiens) (UniProt P11712); experiment: qHTS for inhibitors of CYP2C9 against the NCATS DSHEA and TCM libraries (AID 1919973)
How it was run: (§3)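 Isoform-specific enzyme and substrate levels; enzyme-free wells as background. Reaction: 1x NADPH regenerating system, 30-45 min, room temperature, shielded from light; luminescent detection reagent added, 30 min.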

[25] = target: Cytochrome P450 2C19 (Homo sapiens) (UniProt P33261); experiment: qHTS for inhibitors of CYP2C19 against the NCATS DSHEA and TCM libraries (AID 1919974);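 also: luminescence from luciferin released by CYP2C19 oxidation of a pro-luciferin substrate; potency is read from the fitted curve at half-maximal effect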
How it was run: as §3

[26] = KB-3-1 P-gp reporter qHTS against the NCATS DSHEA and TCM libraries (AID 1919975); also: 0% is about no effect
How it was run: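 Parental KB-3-1 human cervical adenocarcinoma cells (500 cells/well, DMEM + 10% FBS) were treated with substances for ~72 h at 37C; viability was read by CellTiter-Glo luminescence.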

[27] = KB-8-5-11 P-gp reporter qHTS against the NCATS DSHEA and TCM libraries (AID 1919977); also: 0% is about no effect
How it was run: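 P-gp-overexpressing KB-8-5-11 cells (500/well) were plated in colchicine-free DMEM with 10% FBS, attached ~4 h, then exposed to substance titrations for ~72 h at 37C. Viability was read by CellTiter-Glo luminescence.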

[28] = qHTS Counterscreen for compound interference against the NCATS DSHEA and TCM libraries (AID 1919978); conditions: firefly luciferase detection reagent interference, luminescence; also: % of control where 0% means no effect
How it was run: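 D-luciferin (1 uM final) or 100 mM potassium phosphate buffer alone was preincubated 15 min at RT with compounds (19.5 nM to 39.8 uM final). Luciferin detection reagent was then added and luminescence read after 30 min at RT.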

[29] = Dual reporter qHTS for agonist of Pregnane X Receptor (hPXR) against the NCATS DSHEA and TCM libraries: Fluorescence readout (AID 1920058); also: 0% is about no effect
How it was run: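 In this qHTS counter-read, reporter-bearing HepG2 cells in charcoal-stripped serum received substances for approximately 24 h before viability was assessed fluorometrically with CellTiter-Fluor.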

[30] = target: Nuclear receptor subfamily 1 group I member 2 (Homo sapiens) (UniProt O75469); experiment: Dual reporter qHTS for agonist of Pregnane X Receptor (hPXR) against the NCATS DSHEA and TCM libraries: Luminescence readout (AID 1920059); also: 0% is about no effect
How it was run: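 Luminescent PXR reporter read (ONE-Glo) after a CellTiter-Fluor viability read, following 24 h, 37C treatment of HepG2 cells stably carrying hPXR-Luc.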

[31] = target: Nuclear receptor subfamily 1 group I member 2 (Homo sapiens) (UniProt O75469); experiment: Dual reporter qHTS for antagonist of Pregnane X Receptor (hPXR) against the NCATS DSHEA and TCM libraries: Luminescence Readout (AID 1920060); also: 0% is about no effect
How it was run: (§4)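 Rifampicin-stimulated (2 uM final) hPXR-luciferase HepG2 cells were treated for 24 h with DSNP/TCM substances. Viability came from CellTiter-Fluor fluorescence, reporter activity from ONE-Glo luminescence.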

[32] = Dual reporter qHTS for antagonist of Pregnane X Receptor (hPXR) against the NCATS DSHEA and TCM libraries: Fluorescence Readout (AID 1920061); also: 0% is about no effect
How it was run: as §4

[33] = target: Nuclear receptor subfamily 1 group I member 2 (Rattus norvegicus) (UniProt Q9R1A7); experiment: qHTS assay for small molecule activators of the rat pregnane X receptor (rPXR) signaling pathway (AID 651751; call rule not given here; also: 0% is about no effect); conditions: rPXR reporter cells, luciferase (One-Glo), 24 h

Chain of Nuclear receptor subfamily 1 group I member 2 (Homo sapiens) (O75469 whole entry, looked up): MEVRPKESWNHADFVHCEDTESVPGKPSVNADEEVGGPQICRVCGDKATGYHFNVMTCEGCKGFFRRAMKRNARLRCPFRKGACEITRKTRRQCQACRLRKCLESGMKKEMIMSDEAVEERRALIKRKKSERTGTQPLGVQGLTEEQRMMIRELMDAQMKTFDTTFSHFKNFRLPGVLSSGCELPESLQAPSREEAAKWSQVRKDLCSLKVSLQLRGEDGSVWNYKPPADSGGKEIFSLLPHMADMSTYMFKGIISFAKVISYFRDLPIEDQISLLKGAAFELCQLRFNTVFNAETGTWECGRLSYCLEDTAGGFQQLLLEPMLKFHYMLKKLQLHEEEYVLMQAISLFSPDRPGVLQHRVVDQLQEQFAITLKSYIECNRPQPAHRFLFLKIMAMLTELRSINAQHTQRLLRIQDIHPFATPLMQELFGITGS
Chain of Thyroid hormone receptor beta (Homo sapiens) (P10828 whole entry, looked up): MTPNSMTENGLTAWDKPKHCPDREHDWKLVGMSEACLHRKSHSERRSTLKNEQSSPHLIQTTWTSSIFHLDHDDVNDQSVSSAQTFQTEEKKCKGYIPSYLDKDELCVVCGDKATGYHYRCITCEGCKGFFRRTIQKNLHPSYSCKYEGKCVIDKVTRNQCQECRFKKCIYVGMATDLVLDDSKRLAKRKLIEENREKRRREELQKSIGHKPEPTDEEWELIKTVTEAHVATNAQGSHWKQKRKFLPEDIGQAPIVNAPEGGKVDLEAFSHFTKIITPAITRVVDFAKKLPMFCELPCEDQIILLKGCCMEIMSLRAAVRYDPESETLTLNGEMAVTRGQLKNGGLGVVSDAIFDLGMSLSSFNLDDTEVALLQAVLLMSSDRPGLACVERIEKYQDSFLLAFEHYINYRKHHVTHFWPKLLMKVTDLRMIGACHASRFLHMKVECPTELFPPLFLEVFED
Chain of Peroxisome proliferator-activated receptor alpha (Homo sapiens) (Q07869 whole entry, looked up): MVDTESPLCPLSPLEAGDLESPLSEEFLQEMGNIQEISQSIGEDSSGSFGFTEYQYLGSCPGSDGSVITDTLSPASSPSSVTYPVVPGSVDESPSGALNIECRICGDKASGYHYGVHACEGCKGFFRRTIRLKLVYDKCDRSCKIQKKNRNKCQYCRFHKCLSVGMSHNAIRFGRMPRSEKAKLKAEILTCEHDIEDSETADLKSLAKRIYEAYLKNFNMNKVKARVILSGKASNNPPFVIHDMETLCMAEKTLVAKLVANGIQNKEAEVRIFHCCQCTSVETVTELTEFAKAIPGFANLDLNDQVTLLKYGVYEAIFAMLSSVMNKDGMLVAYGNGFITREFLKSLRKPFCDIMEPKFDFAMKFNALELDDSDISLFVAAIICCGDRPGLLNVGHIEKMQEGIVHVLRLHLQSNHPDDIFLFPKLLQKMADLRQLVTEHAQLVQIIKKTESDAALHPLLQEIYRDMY
Chain of Cytochrome P450 2C9 (Homo sapiens) (P11712 whole entry, looked up, canonical isoform): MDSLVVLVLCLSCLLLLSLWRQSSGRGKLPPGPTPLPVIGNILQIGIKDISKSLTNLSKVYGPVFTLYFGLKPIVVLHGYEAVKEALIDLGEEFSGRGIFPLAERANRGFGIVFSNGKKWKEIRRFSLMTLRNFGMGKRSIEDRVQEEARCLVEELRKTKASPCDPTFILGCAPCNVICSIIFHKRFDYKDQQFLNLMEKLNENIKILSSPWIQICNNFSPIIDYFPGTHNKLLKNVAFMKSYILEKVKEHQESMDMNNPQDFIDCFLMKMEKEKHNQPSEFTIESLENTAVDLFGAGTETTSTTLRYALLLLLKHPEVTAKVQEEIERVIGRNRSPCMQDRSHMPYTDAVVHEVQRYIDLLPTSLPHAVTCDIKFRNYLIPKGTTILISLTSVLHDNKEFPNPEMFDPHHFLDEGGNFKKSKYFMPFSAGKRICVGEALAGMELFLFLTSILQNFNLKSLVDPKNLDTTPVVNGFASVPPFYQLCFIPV
Chain of Nuclear receptor subfamily 1 group I member 3 (Homo sapiens) (Q14994 whole entry, looked up): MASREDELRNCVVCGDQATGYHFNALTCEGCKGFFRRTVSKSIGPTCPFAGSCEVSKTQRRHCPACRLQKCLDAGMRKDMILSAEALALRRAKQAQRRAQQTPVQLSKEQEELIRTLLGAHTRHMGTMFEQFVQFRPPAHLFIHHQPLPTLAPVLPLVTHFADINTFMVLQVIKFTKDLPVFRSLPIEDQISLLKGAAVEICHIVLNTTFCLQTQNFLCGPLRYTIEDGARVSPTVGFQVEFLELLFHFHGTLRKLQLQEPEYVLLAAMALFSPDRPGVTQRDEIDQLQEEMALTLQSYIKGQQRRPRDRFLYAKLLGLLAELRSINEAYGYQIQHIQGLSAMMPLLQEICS
Chain of Voltage-gated inwardly rectifying potassium channel KCNH2 (Homo sapiens) (Q12809 whole entry, looked up): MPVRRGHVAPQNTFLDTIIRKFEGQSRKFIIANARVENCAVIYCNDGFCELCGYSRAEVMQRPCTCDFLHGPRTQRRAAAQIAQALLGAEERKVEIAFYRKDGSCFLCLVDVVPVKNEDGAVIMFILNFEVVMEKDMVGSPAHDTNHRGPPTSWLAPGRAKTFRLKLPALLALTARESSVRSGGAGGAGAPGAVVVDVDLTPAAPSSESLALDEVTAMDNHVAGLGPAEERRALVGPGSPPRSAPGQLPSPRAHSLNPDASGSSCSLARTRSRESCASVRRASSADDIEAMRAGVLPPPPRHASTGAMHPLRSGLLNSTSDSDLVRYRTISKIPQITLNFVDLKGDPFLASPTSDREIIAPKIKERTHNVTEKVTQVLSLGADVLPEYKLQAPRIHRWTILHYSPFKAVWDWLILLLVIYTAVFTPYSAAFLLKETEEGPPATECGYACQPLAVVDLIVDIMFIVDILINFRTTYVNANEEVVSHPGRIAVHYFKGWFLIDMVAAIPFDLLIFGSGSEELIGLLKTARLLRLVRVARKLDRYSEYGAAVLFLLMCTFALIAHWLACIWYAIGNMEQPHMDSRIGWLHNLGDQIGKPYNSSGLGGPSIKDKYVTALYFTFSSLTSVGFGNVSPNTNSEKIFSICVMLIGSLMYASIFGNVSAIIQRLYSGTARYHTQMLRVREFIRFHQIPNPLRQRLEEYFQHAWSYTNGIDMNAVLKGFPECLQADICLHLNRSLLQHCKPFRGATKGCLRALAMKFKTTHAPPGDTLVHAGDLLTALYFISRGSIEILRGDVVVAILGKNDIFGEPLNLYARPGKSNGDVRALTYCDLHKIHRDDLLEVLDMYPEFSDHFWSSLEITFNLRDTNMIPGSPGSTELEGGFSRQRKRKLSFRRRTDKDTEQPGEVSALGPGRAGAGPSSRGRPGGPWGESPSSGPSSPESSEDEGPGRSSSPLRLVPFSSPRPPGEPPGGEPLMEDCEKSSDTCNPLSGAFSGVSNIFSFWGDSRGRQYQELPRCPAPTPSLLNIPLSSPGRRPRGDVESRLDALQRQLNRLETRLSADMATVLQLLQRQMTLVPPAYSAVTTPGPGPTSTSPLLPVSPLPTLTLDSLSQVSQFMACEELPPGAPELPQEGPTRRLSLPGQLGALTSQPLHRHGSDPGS
Chain of Cytochrome P450 2C19 (Homo sapiens) (P33261 whole entry, looked up): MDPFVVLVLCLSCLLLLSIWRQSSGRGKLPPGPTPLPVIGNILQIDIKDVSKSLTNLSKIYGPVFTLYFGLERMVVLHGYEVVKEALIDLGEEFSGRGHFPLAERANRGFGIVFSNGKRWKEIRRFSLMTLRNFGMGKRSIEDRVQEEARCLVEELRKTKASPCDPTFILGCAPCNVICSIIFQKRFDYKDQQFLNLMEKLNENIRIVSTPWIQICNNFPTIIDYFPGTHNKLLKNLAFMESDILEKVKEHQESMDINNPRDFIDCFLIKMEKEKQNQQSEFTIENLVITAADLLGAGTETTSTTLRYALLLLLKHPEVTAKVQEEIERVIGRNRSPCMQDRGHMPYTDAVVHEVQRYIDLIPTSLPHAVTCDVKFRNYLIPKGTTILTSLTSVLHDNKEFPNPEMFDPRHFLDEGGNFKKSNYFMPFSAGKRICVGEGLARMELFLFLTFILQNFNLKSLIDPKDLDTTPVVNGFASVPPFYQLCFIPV
Chain of Vitamin D3 receptor (Homo sapiens) (P11473 whole entry, looked up): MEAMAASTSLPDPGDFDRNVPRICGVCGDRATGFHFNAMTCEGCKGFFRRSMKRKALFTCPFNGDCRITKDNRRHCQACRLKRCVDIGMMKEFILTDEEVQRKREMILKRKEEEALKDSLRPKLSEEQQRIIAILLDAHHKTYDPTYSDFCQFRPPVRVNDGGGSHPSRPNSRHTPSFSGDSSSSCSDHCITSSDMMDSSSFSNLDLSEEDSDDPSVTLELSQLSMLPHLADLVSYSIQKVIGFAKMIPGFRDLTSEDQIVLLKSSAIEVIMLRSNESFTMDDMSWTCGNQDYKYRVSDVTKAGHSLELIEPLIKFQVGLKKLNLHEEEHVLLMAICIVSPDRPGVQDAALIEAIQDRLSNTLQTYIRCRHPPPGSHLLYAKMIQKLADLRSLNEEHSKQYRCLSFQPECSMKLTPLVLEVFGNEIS
Chain of Retinoic acid receptor RXR-alpha (Homo sapiens) (P19793 whole entry, looked up): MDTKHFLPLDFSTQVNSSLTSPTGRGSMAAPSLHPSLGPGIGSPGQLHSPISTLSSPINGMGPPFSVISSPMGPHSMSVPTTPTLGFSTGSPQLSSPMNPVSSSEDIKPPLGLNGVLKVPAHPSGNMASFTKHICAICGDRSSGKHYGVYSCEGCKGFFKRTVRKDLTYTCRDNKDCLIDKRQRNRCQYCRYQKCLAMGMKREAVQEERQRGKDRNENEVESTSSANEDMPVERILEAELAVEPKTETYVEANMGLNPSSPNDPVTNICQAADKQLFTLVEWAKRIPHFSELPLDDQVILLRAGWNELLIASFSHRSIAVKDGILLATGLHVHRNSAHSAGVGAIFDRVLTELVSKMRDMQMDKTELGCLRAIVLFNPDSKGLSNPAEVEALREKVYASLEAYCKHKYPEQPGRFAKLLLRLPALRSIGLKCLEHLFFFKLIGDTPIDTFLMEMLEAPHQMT
Chain of Tumor necrosis factor (Homo sapiens) (P01375 whole entry, looked up): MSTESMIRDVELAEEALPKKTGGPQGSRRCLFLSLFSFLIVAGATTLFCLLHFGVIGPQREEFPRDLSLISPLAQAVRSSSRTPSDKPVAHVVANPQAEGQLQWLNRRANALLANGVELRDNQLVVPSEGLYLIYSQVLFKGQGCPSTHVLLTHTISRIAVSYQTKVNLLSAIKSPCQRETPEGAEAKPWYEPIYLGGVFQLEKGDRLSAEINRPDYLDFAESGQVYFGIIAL

COC1=CC(=O)OC(CCc2ccccc2)C1 (stereo not drawn)
-2.34%: max response [3]
active: Potency [25] 14.1 µM
inactive: outcome [1] | outcome [2] | max response [4] 14.2% | activity change % (negative = inhibition) [5] 3.59% | Potency [6] | activation [7] -2.49% | activation [8] -1.07% | Potency [9] | Potency [10] | outcome [11] | activation [12] 1.87% | max response [13] -9.22% | Potency [14] | outcome [15] | Potency [16] | max response [17] -8.18% | max response [18] -7.7% | Potency [19] | Potency [20] | outcome [21] | outcome [22] | Potency [23] | Potency [24] | outcome [26] | Potency [27] | max response [28] 2.83% | outcome [29] | Potency [30] | outcome [31] | outcome [32] | max response [33] 3.74%
